# Test results: paper PMC11006913
# Numbering of substitutions follows the chain as printed.
# Columns and labels:
# Assay in all cases: PBM; 200 nM protein, PBS
# Settings in all cases: dsDNA, one strand shown
# [1] = biological target: HOXA4 (Homo sapiens, UniProt Q00056 201-287, W262R)
# [2] = biological target: HOXA4 (Homo sapiens, UniProt Q00056 201-287)
# [3] = biological target: VAX1 (Homo sapiens, UniProt Q5SQQ9 86-172)
# [4] = biological target: VAX1 (Homo sapiens, UniProt Q5SQQ9 86-172, T142I)
# Sequence of VAX1 (Homo sapiens, UniProt Q5SQQ9 86-172, T142I) (Q5SQQ9 86-172 T142I): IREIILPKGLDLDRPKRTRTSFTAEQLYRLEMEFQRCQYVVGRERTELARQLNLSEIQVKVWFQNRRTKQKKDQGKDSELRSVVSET
# [5] = biological target: VAX1 (Homo sapiens, UniProt Q5SQQ9 86-172, K157R)
# Sequence of VAX1 (Homo sapiens, UniProt Q5SQQ9 86-172, K157R) (Q5SQQ9 86-172 K157R): as the sequence (Q5SQQ9 86-172 T142I) above, with I57T, K72R counted along it
# [6] = biological target: HOXA4 (Homo sapiens, UniProt Q00056 201-287, W262F)
# Sequence of HOXA4 (Homo sapiens, UniProt Q00056 201-287, W262F) (Q00056 201-287 W262F): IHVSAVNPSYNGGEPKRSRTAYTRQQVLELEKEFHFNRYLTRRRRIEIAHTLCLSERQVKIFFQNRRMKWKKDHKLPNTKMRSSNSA
# [7] = biological target: HOXC9 (Homo sapiens, UniProt P31274 178-260, K195R)
# Sequence of HOXC9 (Homo sapiens, UniProt P31274 178-260, K195R) (P31274 178-260 K195R): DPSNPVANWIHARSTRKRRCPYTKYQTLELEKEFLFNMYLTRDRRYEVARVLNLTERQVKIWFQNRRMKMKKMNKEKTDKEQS
# [8] = biological target: T1, PAX4 (Homo sapiens, UniProt O43316 9-242, R200K)
# T1 sequence: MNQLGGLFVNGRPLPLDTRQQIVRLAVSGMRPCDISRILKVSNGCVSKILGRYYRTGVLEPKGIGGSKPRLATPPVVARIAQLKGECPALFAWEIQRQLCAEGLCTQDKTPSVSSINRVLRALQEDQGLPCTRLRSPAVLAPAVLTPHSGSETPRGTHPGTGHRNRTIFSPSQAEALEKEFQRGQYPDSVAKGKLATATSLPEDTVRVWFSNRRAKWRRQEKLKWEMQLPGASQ
# [9] = biological target: T2, PAX4 (Homo sapiens, UniProt O43316 9-242)
# T2 sequence: T1 sequence with K192R
# [10] = biological target: HOXC9 (Homo sapiens, UniProt P31274 178-260)
# Sequence of HOXC9 (Homo sapiens, UniProt P31274 178-260) (P31274 178-260): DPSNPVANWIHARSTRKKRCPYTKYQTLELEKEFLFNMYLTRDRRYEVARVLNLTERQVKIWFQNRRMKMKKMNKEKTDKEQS
# [11] = biological target: T3, PAX4 (Homo sapiens, UniProt O43316 9-242, R200Q)
# T3 sequence: T1 sequence with K192Q
# [12] = biological target: HOXC9 (Homo sapiens, UniProt P31274 178-260, R193K)
# Sequence of HOXC9 (Homo sapiens, UniProt P31274 178-260, R193K) (P31274 178-260 R193K): as the sequence (P31274 178-260) above, with R16K counted along it
# [13] = biological target: T4, PAX4 (Homo sapiens, UniProt O43316 9-242, F177V)
# T4 sequence: T1 sequence with F169V, K192R
# [14] = biological target: T5, PAX4 (Homo sapiens, UniProt O43316 9-242, F177Y)
# T5 sequence: T1 sequence with F169Y, K192R
# [15] = biological target: HOXC9 (Homo sapiens, UniProt P31274 178-260, R222W)
# Sequence of HOXC9 (Homo sapiens, UniProt P31274 178-260, R222W) (P31274 178-260 R222W): as the sequence (P31274 178-260) above, with R45W counted along it
# [16] = biological target: T6, PAX4 (Homo sapiens, UniProt O43316 9-242, R227W)
# T6 sequence: T1 sequence with K192R, R219W
# [17] = biological target: HOXC10 (Homo sapiens, UniProt Q9NYD6 254-340)
# Sequence of HOXC10 (Homo sapiens, UniProt Q9NYD6 254-340) (Q9NYD6 254-340): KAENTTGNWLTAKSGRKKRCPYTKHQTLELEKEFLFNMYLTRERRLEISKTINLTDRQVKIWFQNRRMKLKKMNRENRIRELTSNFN
# [18] = biological target: ALX3 (Homo sapiens, UniProt O95076 139-225, N203Q)
# Sequence of ALX3 (Homo sapiens, UniProt O95076 139-225, N203Q) (O95076 139-225 N203Q): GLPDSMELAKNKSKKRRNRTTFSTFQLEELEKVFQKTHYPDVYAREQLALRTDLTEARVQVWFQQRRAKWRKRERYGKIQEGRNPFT
# [19] = biological target: HOXC10 (Homo sapiens, UniProt Q9NYD6 254-340, K271E)
# Sequence of HOXC10 (Homo sapiens, UniProt Q9NYD6 254-340, K271E) (Q9NYD6 254-340 K271E): as the sequence (Q9NYD6 254-340) above, with K18E counted along it
# [20] = biological target: ALX3 (Homo sapiens, UniProt O95076 139-225)
# Sequence of ALX3 (Homo sapiens, UniProt O95076 139-225) (O95076 139-225): as the sequence (O95076 139-225 N203Q) above, with Q65N counted along it
# [21] = biological target: ALX3 (Homo sapiens, UniProt O95076 139-225, L168Q)
# Sequence of ALX3 (Homo sapiens, UniProt O95076 139-225, L168Q) (O95076 139-225 L168Q): as the sequence (O95076 139-225 N203Q) above, with L30Q, Q65N counted along it
# [22] = biological target: ALX3 (Homo sapiens, UniProt O95076 139-225, L168V)
# Sequence of ALX3 (Homo sapiens, UniProt O95076 139-225, L168V) (O95076 139-225 L168V): as the sequence (O95076 139-225 N203Q) above, with L30V, Q65N counted along it
# [23] = biological target: ALX3 (Homo sapiens, UniProt O95076 139-225, N203S)
# Sequence of ALX3 (Homo sapiens, UniProt O95076 139-225, N203S) (O95076 139-225 N203S): as the sequence (O95076 139-225 N203Q) above, with Q65S counted along it
# [24] = biological target: PRRX1 (Homo sapiens, UniProt P54821 80-166, F113S)
# Sequence of PRRX1 (Homo sapiens, UniProt P54821 80-166, F113S) (P54821 80-166 F113S): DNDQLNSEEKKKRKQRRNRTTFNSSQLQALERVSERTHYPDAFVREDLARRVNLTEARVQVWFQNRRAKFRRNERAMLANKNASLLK
# [25] = biological target: MSX2 (Homo sapiens, UniProt P35548 130-214, R199I)
# Sequence of MSX2 (Homo sapiens, UniProt P35548 130-214, R199I) (P35548 130-214 R199I): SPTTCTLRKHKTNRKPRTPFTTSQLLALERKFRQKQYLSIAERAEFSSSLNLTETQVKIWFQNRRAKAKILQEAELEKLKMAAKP
# [26] = biological target: MSX2 (Homo sapiens, UniProt P35548 130-214)
# Sequence of MSX2 (Homo sapiens, UniProt P35548 130-214) (P35548 130-214): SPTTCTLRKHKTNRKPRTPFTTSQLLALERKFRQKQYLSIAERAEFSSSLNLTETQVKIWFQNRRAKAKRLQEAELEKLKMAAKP
# [27] = biological target: MSX2 (Homo sapiens, UniProt P35548 130-214, F161Y)
# Sequence of MSX2 (Homo sapiens, UniProt P35548 130-214, F161Y) (P35548 130-214 F161Y): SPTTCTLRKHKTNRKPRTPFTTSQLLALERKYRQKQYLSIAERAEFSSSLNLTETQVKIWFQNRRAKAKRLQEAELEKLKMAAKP
# [28] = biological target: PRRX1 (Homo sapiens, UniProt P54821 80-166)
# Sequence of PRRX1 (Homo sapiens, UniProt P54821 80-166) (P54821 80-166): as the sequence (P54821 80-166 F113S) above, with S34F counted along it
# Sequence of HOXA4 (Homo sapiens, UniProt Q00056 201-287) (Q00056 201-287): as the sequence (Q00056 201-287 W262F) above, with F62W counted along it
# Sequence of HOXA4 (Homo sapiens, UniProt Q00056 201-287, W262R) (Q00056 201-287 W262R): as the sequence (Q00056 201-287 W262F) above, with F62R counted along it
# Sequence of VAX1 (Homo sapiens, UniProt Q5SQQ9 86-172) (Q5SQQ9 86-172): as the sequence (Q5SQQ9 86-172 T142I) above, with I57T counted along it
sequence,measurement,setting,value
AATCACTG,binding signal,[1],"10.3 upbm affinity estimate (log intensity, higher = more binding, comparable within an allelic series)"
same,binding signal,[2],"11.3 upbm affinity estimate (log intensity, higher = more binding, comparable within an allelic series)"
same,binding signal,[3],"9.43 upbm affinity estimate (log intensity, higher = more binding, comparable within an allelic series)"
same,binding signal,[4],"9.21 upbm affinity estimate (log intensity, higher = more binding, comparable within an allelic series)"
same,binding signal,[5],"9.33 upbm affinity estimate (log intensity, higher = more binding, comparable within an allelic series)"
CATTTGGG,binding signal,[1],"10.1 upbm affinity estimate (log intensity, higher = more binding, comparable within an allelic series)"
same,binding signal,[2],"11.3 upbm affinity estimate (log intensity, higher = more binding, comparable within an allelic series)"
same,binding signal,[6],"10.3 upbm affinity estimate (log intensity, higher = more binding, comparable within an allelic series)"
ACCGCCCG,binding signal,[7],"9.62 upbm affinity estimate (log intensity, higher = more binding, comparable within an allelic series)"
same,binding signal,[8],"9.22 upbm affinity estimate (log intensity, higher = more binding, comparable within an allelic series)"
same,binding signal,[9],"9.09 upbm affinity estimate (log intensity, higher = more binding, comparable within an allelic series)"
same,binding signal,[10],"9.79 upbm affinity estimate (log intensity, higher = more binding, comparable within an allelic series)"
same,binding signal,[11],"9.24 upbm affinity estimate (log intensity, higher = more binding, comparable within an allelic series)"
same,binding signal,[12],"9.6 upbm affinity estimate (log intensity, higher = more binding, comparable within an allelic series)"
same,binding signal,[13],"9.1 upbm affinity estimate (log intensity, higher = more binding, comparable within an allelic series)"
same,binding signal,[14],"9.01 upbm affinity estimate (log intensity, higher = more binding, comparable within an allelic series)"
same,binding signal,[15],"9.71 upbm affinity estimate (log intensity, higher = more binding, comparable within an allelic series)"
same,binding signal,[16],"9.19 upbm affinity estimate (log intensity, higher = more binding, comparable within an allelic series)"
AGTAATTC,binding signal,[1],"10.4 upbm affinity estimate (log intensity, higher = more binding, comparable within an allelic series)"
same,binding signal,[2],"11.6 upbm affinity estimate (log intensity, higher = more binding, comparable within an allelic series)"
CAGCCTTC,binding signal,[7],"9.4 upbm affinity estimate (log intensity, higher = more binding, comparable within an allelic series)"
same,binding signal,[17],"9.83 upbm affinity estimate (log intensity, higher = more binding, comparable within an allelic series)"
same,binding signal,[8],"9.16 upbm affinity estimate (log intensity, higher = more binding, comparable within an allelic series)"
same,binding signal,[9],"9.3 upbm affinity estimate (log intensity, higher = more binding, comparable within an allelic series)"
same,binding signal,[10],"9.46 upbm affinity estimate (log intensity, higher = more binding, comparable within an allelic series)"
same,binding signal,[18],"7.71 upbm affinity estimate (log intensity, higher = more binding, comparable within an allelic series)"
same,binding signal,[11],"9.32 upbm affinity estimate (log intensity, higher = more binding, comparable within an allelic series)"
same,binding signal,[12],"9.41 upbm affinity estimate (log intensity, higher = more binding, comparable within an allelic series)"
same,binding signal,[13],"9.05 upbm affinity estimate (log intensity, higher = more binding, comparable within an allelic series)"
same,binding signal,[19],"9.85 upbm affinity estimate (log intensity, higher = more binding, comparable within an allelic series)"
same,binding signal,[20],"7.49 upbm affinity estimate (log intensity, higher = more binding, comparable within an allelic series)"
same,binding signal,[14],"9.15 upbm affinity estimate (log intensity, higher = more binding, comparable within an allelic series)"
same,binding signal,[21],"7.82 upbm affinity estimate (log intensity, higher = more binding, comparable within an allelic series)"
same,binding signal,[15],"9.69 upbm affinity estimate (log intensity, higher = more binding, comparable within an allelic series)"
same,binding signal,[22],"7.71 upbm affinity estimate (log intensity, higher = more binding, comparable within an allelic series)"
same,binding signal,[16],"9.26 upbm affinity estimate (log intensity, higher = more binding, comparable within an allelic series)"
same,binding signal,[23],"7.68 upbm affinity estimate (log intensity, higher = more binding, comparable within an allelic series)"
GGCGCGCC,binding signal,[7],"9.93 upbm affinity estimate (log intensity, higher = more binding, comparable within an allelic series)"
same,binding signal,[24],"9.33 upbm affinity estimate (log intensity, higher = more binding, comparable within an allelic series)"
same,binding signal,[10],"10.1 upbm affinity estimate (log intensity, higher = more binding, comparable within an allelic series)"
same,binding signal,[25],"9.71 upbm affinity estimate (log intensity, higher = more binding, comparable within an allelic series)"
same,binding signal,[12],"9.89 upbm affinity estimate (log intensity, higher = more binding, comparable within an allelic series)"
same,binding signal,[26],"10.1 upbm affinity estimate (log intensity, higher = more binding, comparable within an allelic series)"
same,binding signal,[15],"9.82 upbm affinity estimate (log intensity, higher = more binding, comparable within an allelic series)"
same,binding signal,[27],"10 upbm affinity estimate (log intensity, higher = more binding, comparable within an allelic series)"
same,binding signal,[28],"9.73 upbm affinity estimate (log intensity, higher = more binding, comparable within an allelic series)"
